3T3 cytotox: Cytotoxic Profiling in NIH 3T3 Cell Line of Diverse Libraries Using Quantitative High-Throughput Screening; NIH 3T3 viability, CellTiter-Glo ATP luminescence, 48-72 h; Potency, µM (highest dose often 96.7 µM), without a hit: at the top dose activity change, negative = cytotoxicity, actives largely listed as inhibitors; hit rate 4.3% among 94,000; AID 1345082, 2018; note: % is set by controls: 0 for no effect and ±100 for the full control effect; nearly all actives have a fitted effect of over 55% in size
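First NIH 3T3 cells are plated at 400 cells/well; next compound is pinned in; then plates incubate 48 or 72 hr at 37 °C; finally CellTiter-Glo is added and luminescence read after 10 min.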
SNCA expr inhib: Primary qHTS assay for inhibitors of alpha-synuclein gene (SNCA) expression; HEK-293 SNCA-luciferase knock-in, luminescence, 24 h; Potency, µM (doses to about 57.2 µM), for inactives: at the top dose activity change, negative = inhibition, usual class: inhibitors; hit rate 0.17% among 140,000; AID 1671194, 2021;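 note: plate controls were DMSO cells for no effect and cell-free wells for full effect; nearly all actives have a fitted effect of over 45% in size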
NPR1 antag: Natriuretic polypeptide receptor (hNpr1) antagonism - Primary qHTS; hit rate 1.6% among 76,000; HEK293 hNpr1 GloSensor cGMP, ANP-stimulated luminescence; Potency, µM (doses to about 46.3 µM), for inactives: at the highest dose activity change, negative = inhibition, usual class: inhibitors; calls by dose curve; note: % is set by controls: 0 for no effect and ±100 for the full control effect; nearly all actives have a fitted effect of over 60% in size
Target sequence (P16066 whole entry, looked up): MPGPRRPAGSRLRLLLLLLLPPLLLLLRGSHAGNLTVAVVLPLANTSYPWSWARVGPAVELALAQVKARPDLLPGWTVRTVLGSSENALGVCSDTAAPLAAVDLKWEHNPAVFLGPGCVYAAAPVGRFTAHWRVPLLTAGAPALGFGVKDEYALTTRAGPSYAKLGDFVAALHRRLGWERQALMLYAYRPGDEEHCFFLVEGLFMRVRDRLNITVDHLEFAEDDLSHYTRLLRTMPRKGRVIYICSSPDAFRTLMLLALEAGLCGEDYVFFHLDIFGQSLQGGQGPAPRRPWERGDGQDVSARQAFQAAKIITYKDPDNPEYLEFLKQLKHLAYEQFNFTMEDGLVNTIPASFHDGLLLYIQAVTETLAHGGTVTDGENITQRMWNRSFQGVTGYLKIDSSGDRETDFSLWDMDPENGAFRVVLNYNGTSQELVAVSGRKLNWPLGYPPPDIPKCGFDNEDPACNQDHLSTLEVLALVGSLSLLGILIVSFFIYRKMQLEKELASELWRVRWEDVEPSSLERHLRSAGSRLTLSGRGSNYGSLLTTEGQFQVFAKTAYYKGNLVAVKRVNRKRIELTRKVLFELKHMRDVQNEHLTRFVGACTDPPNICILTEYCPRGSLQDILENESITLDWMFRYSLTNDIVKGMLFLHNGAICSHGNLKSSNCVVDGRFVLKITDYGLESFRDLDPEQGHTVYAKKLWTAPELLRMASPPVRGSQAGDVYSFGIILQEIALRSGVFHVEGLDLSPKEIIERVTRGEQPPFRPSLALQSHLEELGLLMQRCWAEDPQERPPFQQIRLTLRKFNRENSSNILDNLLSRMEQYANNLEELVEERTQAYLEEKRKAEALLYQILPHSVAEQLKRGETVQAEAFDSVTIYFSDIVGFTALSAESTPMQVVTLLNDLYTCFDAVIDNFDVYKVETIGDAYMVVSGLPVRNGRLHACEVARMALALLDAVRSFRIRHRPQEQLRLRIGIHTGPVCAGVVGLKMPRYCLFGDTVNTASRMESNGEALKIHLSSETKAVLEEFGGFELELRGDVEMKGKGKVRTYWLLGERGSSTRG
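Compound pre-incubated 30 min at room temperature on GloSensor-loaded HEK293 cells stably carrying hNpr1 and the pGS-40F cGMP biosensor. Stimulation uses hNppA at 0.1 nM final; luminescence is taken at baseline and 20 min post-agonist.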
FLuc inh-1: Firefly luciferase inhibition profiling of diverse chemical library using quantitative high-throughput screening; Luciferin 4-monooxygenase (Photinus pyralis), P08659; purified P. pyralis luciferase, luminescence, biochemical; Potency, µM (series often up to 115 µM), actives largely listed as inhibitors; hit rate 2.5% among 76,000; AID 1347043, 2019; note: % is set by controls: 0 for no effect and ±100 for the full control effect; nearly all actives have a fitted effect of over 65% in size
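Cell-free enzyme assay, 10nM P. pyralis luciferase, luciferin and ATP each at 10uM. Inhibition profiled over a 6-point titration, read as luminescence.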
HEK cytotox: Cytotoxic Profiling in HEK 293 Cell Line of Diverse Libraries Using Quantitative High-Throughput Screening; Potency, µM (titrated, usually from 115 µM), for inactives: at the top dose activity change, negative = cytotoxicity, actives largely listed as inhibitors; AID 1345083, 2018; HEK 293 viability, ATP luminescence (CellTiter-Glo), 48-72 h; hit rate 6.6% among 94,000; note: % is set by controls: 0 for no effect and ±100 for the full control effect; nearly all actives have a fitted effect of over 60% in size
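Luminescence from cellular ATP, measured with CellTiter-Glo, indicates HEK 293 viability. Cells plated at 250 cells/well are treated with compound for 48 or 72 hr at 37 degree Celsius before reagent addition.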
HEK293 viab: GF-AFC viability counterscreen for inhibitors of alpha-synuclein gene (SNCA) expression; hit rate 0.12% among 150,000; Potency, µM (highest dose often 57.1 µM), for the others: top-dose activity change, negative = cytotoxicity, hits mostly cytotoxic; HEK-293-SNCA-luc viability, GF-AFC fluorescence, 24 h;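 note: 0% = DMSO-treated cells and -100% = medium-only wells without cells; nearly all actives have a fitted effect of over 30% in size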
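Cytotoxicity counterscreen: after 24 h compound treatment of genome-edited SNCA-luciferase HEK-293 cells, live-cell protease substrate GF-AFC read by fluorescence after 30 min; activity scaled between DMSO (0%) and medium-only (-100%), curves Hill-fitted.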
FLuc SDR no ATP: Firefly luciferase (FLuc-C-HiBiT) SDR gain of signal screen - without ATP; shares compounds with FLuc inh-1; Purified FLuc-C-HiBiT, Nano-Glo HiBiT luminescence, no ATP; Potency, µM (titrated, usually from 32.7 µM), for the others: at the highest dose activation (signal gain), usual class: activators; hit rate 7.8% among 1,300; AID 1963318, 2024; note: nearly all actives have a fitted effect of over 55% in size
FLuc SDR ATP: Firefly luciferase (FLuc-C-HiBiT) SDR gain of signal screen - plus ATP | shares compounds with FLuc inh-1 | purified FLuc-C-HiBiT + ATP, HiBiT complementation luminescence | Potency, µM (top dose mostly 32.7 µM), without a hit: at the top dose activation (gain of signal), actives largely listed as activators | hit rate 8.7% among 1,300 | AID 1963319, 2024;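 note: signal reports ligand binding via conformational change of the enzyme rather than luciferase catalysis; % of control where 0% means no effect; nearly all actives have a fitted effect of over 55% in size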
FLuc inh-2: Firefly luciferase (FLuc-C-HiBiT) enzymatic inhibition screen - Functional assay; shares compounds with FLuc inh-1; purified FLuc-C-HiBiT enzyme, luciferin luminescence; Potency, µM (highest dose often 32.7 µM), for the others: at the highest dose activity change, negative = inhibition, usual class: inhibitors; hit rate 42% among 1,300; note: % is set by controls: 0 for no effect and ±100 for the full control effect; nearly all actives have a fitted effect of over 70% in size
An asterisk follows results filed as active; [ ] = dose if it differs, or a comment. Shown are actives, neighbours in structure and some others; about 7.2% of the full set was active somewhere. Unless noted, calls come from the whole dose curve; as a rule, active = well fitted curve in the direction sought with a large enough effect; inconclusive = small, poorly fitted or top-dose-only effect, or another doubt; inactive = no such curve, though single readings can be large; an effect the other way counts as inactive or inconclusive. Potency is the fitted concentration of half-maximal effect.

What do the screens show for `CCc1ccc(NC(=O)C2CCN(C(=O)c3ncn4c3COC(c3ccccc3)C4)CC2)cc1` (configuration not stated)?
3T3 cytotox: -27.4%; SNCA expr inhib: 14.1%; NPR1 antag: -16.6%; FLuc inh-1: 5.01µM*; HEK cytotox: inconclusive; HEK293 viab: -9.0%; FLuc SDR no ATP: 12.5%; FLuc SDR ATP: inconclusive; FLuc inh-2: 3.94µM*

What do the screens show for `CC(C)c1ccc(-c2nc(C3CC(=O)N(c4ccc(F)c(Cl)c4)C3)no2)cc1` (configuration not stated)?
3T3 cytotox: inconclusive; SNCA expr inhib: -6.4%; NPR1 antag: inconclusive; FLuc inh-1: inactive; HEK cytotox: inconclusive; HEK293 viab: 2.5%

Results for O=C1Nc2ccccc2CC12CCN2Cc1ccc(C(F)(F)F)cc1 (configuration not stated) ?
3T3 cytotox: inconclusive; SNCA expr inhib: 5.7%; NPR1 antag: -3.5%; FLuc inh-1: inactive; HEK cytotox: inconclusive; HEK293 viab: 0.1%

How did COc1ccc(Br)cc1C(=O)Nc1nc2ccc(F)cc2s1 do in these assays?
SNCA expr inhib: 54.4%; HEK293 viab: 4.0%; FLuc SDR no ATP: 15.6%; FLuc SDR ATP: 10.7%; FLuc inh-2: -8.4%

How did Fc1ccc(-c2cc(CC3(NCc4ccccc4F)COC3)no2)cc1 do in these assays?
3T3 cytotox: inconclusive; SNCA expr inhib: -23.8%[87.6 µM]; NPR1 antag: inconclusive; FLuc inh-1: inactive; HEK cytotox: inconclusive; HEK293 viab: inconclusive

How did CCN1CCN(c2csc3ccc(Cl)cc3c2=O)CC1 do in these assays?
SNCA expr inhib: 117.0%; HEK293 viab: 7.8%; FLuc SDR no ATP: 21.1%; FLuc SDR ATP: 15.5%; FLuc inh-2: inconclusive

Results for COc1ccc(NC(=O)/C(C#N)=C/c2ccc(C)o2)cc1 ?
SNCA expr inhib: 42.1%; HEK293 viab: inconclusive; FLuc SDR no ATP: 21.6%; FLuc SDR ATP: 16.7%; FLuc inh-2: inconclusive

What do the screens show for `Cc1ccccc1[C@H]1C[C@@H](O)[C@@H](O)[C@@H]1NC(=O)c1nc2ccccc2s1`?
3T3 cytotox: inconclusive; SNCA expr inhib: 53.7%[87.6 µM]; NPR1 antag: -10.6%[70.6 µM]; FLuc inh-1: inactive; HEK cytotox: inconclusive; HEK293 viab: -20.4%[87.6 µM]

What do the screens show for `O=C1NCCCCCCN(C(=O)Nc2ccc3c(c2)OCCO3)[C@H]2CCC[C@@H]12`?
3T3 cytotox: -17.1%; SNCA expr inhib: 55.5%; NPR1 antag: inconclusive; FLuc inh-1: 1.12µM*; HEK cytotox: -9.1%; HEK293 viab: -1.4%; FLuc SDR no ATP: inconclusive; FLuc SDR ATP: inconclusive; FLuc inh-2: 3.51µM*

How did CSCC(=O)N[C@H]1CCN2C(=O)c3cc(/C=C/c4ccccc4)ccc3NC(=O)[C@H]12 do in these assays?
3T3 cytotox: -25.7%[174 µM]; SNCA expr inhib: 15.2%[87.6 µM]; NPR1 antag: 2.4%[70.6 µM]; FLuc inh-1: 11.2µM*; HEK cytotox: inconclusive; HEK293 viab: -5.3%[87.6 µM]; FLuc SDR no ATP: 17.3%[49.3 µM]; FLuc SDR ATP: 10.2%[49.3 µM]; FLuc inh-2: inconclusive
